From publication PMC7826789 (International Journal of Molecular Sciences, 2021)

Key:
Settings in all cases: Compound Concentration (nM):1000
JNK1 = system: T1, JNK1
T1 construct: gene MAPK8

JNK2 = system: T2, JNK2
T2 construct: gene MAPK9

JNK3 = system: T3, JNK3
T3 construct: gene MAPK10

KIT(A829P) = system: KIT(A829P)
KIT(D816H) = system: KIT(D816H)
KIT(D816V) = system: KIT(D816V)
KIT(L576P) = system: KIT(L576P)
KIT(V559D) = system: KIT(V559D)
KIT(V559D,T670I) = system: KIT(V559D,T670I)
KIT(V559D,V654A) = system: KIT(V559D,V654A)
KIT-autoinhibited = system: KIT-autoinhibited
KIT = system: KIT
LATS1 = system: LATS1
LATS2 = system: LATS2
LCK = system: LCK
LIMK1 = system: LIMK1
LIMK2 = system: LIMK2
LKB1 = system: T4, LKB1
T4 construct: gene STK11

LOK = system: T5, LOK
T5 construct: gene STK10

LRRK2(G2019S) = system: LRRK2(G2019S)
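Also: KINOMEscan scanMAX binding as percent activity remaining versus control; lower means stronger binding.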

SMILES | Percent Control (JNK1) [%] | Percent Control (JNK2) [%] | Percent Control (JNK3) [%] | Percent Control (KIT(A829P)) [%] | Percent Control (KIT(D816H)) [%] | Percent Control (KIT(D816V)) [%] | Percent Control (KIT(L576P)) [%] | Percent Control (KIT(V559D)) [%] | Percent Control (KIT(V559D,T670I)) [%] | Percent Control (KIT(V559D,V654A)) [%] | Percent Control (KIT-autoinhibited) [%] | Percent Control (KIT) [%] | Percent Control (LATS1) [%] | Percent Control (LATS2) [%] | Percent Control (LCK) [%] | Percent Control (LIMK1) [%] | Percent Control (LIMK2) [%] | Percent Control (LKB1) [%] | Percent Control (LOK) [%] | Percent Control (LRRK2(G2019S)) [%]
NS(=O)(=O)c1ccc(N/N=C2\C(=O)Nc3ccc(C(=O)NCCc4c[nH]cn4)cc32)cc1 [GW300660X] | 61 | 89 | 96 | 85 | 41 | 94 | 100 | 100 | 100 | 100 | 93 | 100 | 100 | 100 | 100 | 100 | 100 | 100 | 100 | 71
Cl.O=C(O[C@H]1CN[C@H](C#Cc2cc3ncnc(Nc4ccc5c(cnn5Cc5ccccc5)c4)c3s2)C1)N1CCOCC1 [GSK200398A] | 90 | 91 | 88 | 100 | 69 | 100 | 100 | 100 | 87 | 100 | 96 | 100 | 100 | 100 | 81 | 100 | 100 | 100 | 63 | 84
CC1=C(C(=O)Nc2ccc3[nH]ncc3c2)C(c2ccc3ccccc3c2)CC(=O)N1 (stereo not shown) [GSK270822A] | 78 | 80 | 82 | 55 | 70 | 78 | 71 | 72 | 84 | 98 | 100 | 80 | 66 | 7 | 33 | 100 | 88 | 100 | 100 | 77
COc1cc(/C=N/Nc2ncnc3[nH]ncc23)ccc1O [GW578748X] | 40 | 49 | 37 | 36 | 26 | 22 | 51 | 44 | 100 | 52 | 57 | 56 | 100 | 52 | 42 | 100 | 100 | 100 | 100 | 49
NS(=O)(=O)c1ccc(Nc2ncc(-c3ccccc3)o2)cc1 [GW572399X] | 64 | 100 | 99 | 92 | 100 | 100 | 37 | 26 | 92 | 100 | 31 | 30 | 100 | 100 | 100 | 100 | 100 | 87 | 100 | 78
COc1ccc2c(-c3ccnc(Nc4cccc(OC(F)(F)F)c4)n3)cnn2n1 [GW810372X] | 22 | 60 | 41 | 83 | 77 | 87 | 88 | 88 | 86 | 100 | 81 | 86 | 100 | 91 | 100 | 94 | 100 | 100 | 100 | 86
CN(C)c1cc2c(Nc3ccc4c(cnn4Cc4ccccc4)c3)ncnc2cn1 [GW282974X] | 87 | 92 | 82 | 70 | 62 | 90 | 100 | 100 | 96 | 100 | 100 | 100 | 100 | 65 | 77 | 100 | – | 100 | 20 | 93
NS(=O)(=O)c1ccc(N/N=C2\C(=O)Nc3ccc(-c4cnco4)cc32)cc1 [GW276655] | 87 | 83 | 83 | 79 | 69 | 100 | 55 | 58 | 100 | 100 | 81 | 58 | 56 | 65 | 89 | 60 | 67 | 100 | 92 | 17
COc1cc2ncnc(Nc3ccc4c(cnn4Cc4ccccc4)c3)c2cc1OC.Cl [GW282449A] | 100 | 100 | 100 | 100 | 100 | 100 | 100 | 98 | 100 | 93 | 100 | 100 | 100 | 100 | 23 | 95 | 100 | 100 | 13 | 100
COc1cc(C=NNc2ncnc3c2cnn3-c2ccccc2)ccc1O [GW513184X] | 99 | 94 | 82 | 100 | 84 | 40 | 17 | 35 | 65 | 74 | 100 | 42 | 90 | 100 | 34 | 100 | 100 | 69 | 100 | 100
